{"source": "PubChem BioAssay (NCATS)", "note": "“And” between values parts separate entries of the source, which are not always exact repeats. Equal values may be shown once. Results filed as inconclusive are left out. A call without a number means that no potency is given here. Values without a mark were called inactive. The source made the active and inactive calls. The call rests on the fitted dose curve; in most records, active means well fitted cell-killing curve with a large enough effect; inconclusive means small, poorly fitted or top-dose-only effect, or effect the other way; inactive means no such curve, though single readings can be large or run the other way. Potency means the concentration at half of the fitted maximal effect.", "data": [{"assay": "Viability qHTS for spleen associated tyrosine kinase inhibitor (SYKi) naive MV4-11 cells (AID 1963823); further: nearly all actives have a fitted effect of over 40% in size", "conditions": "MV4-11 AML viability, CellTiter-Glo luminescence, 72 h; series mostly up to 45 µM", "outline": "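Viability of MV4-11 AML cells lacking prior SYK inhibitor exposure is scored by CellTiter-Glo luminescence following 72 hr compound incubation at 37 C, 5% CO2, seeded at 500 cells per well.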", "values": [{"smiles": "C=C(C(=O)O)C1CCC2(C)CCC(O)C(=C)C2C1", "note": "(configuration not stated)", "Potency": "inactive"}, {"smiles": "C=CC(C)(CC/C=C(\\C)C(=O)OC)OC1OC(COC(=O)CC(C)(O)CC(=O)O)C(OC2OC(CO)C(O)C(O)C2O)C(O)C1O", "note": "(configuration not stated)", "Potency": "inactive"}, {"smiles": "CCNC(=O)c1noc(-c2cc(Cl)c(O)cc2O)c1-c1ccc(OC)cc1", "Potency": "32.6 nM (active)"}, {"smiles": "CC1CC(O)C2(C)C(C(=O)O)=CCCC2C1(C)CCc1ccoc1", "note": "(configuration not stated)", "Potency": "inactive"}, {"smiles": "CC1(C)CC[C@]2(C(=O)O[C@@H]3O[C@H](CO)[C@@H](O)[C@H](O)[C@H]3O)CC[C@]3(C)C(=CCC4[C@@]5(C)CC[C@H](O[C@@H]6O[C@H](C(=O)O)[C@@H](O)[C@H](O)[C@H]6OC6OC(CO)C(O)C(O)C6O)C(C)(C)C5CC[C@]43C)[C@@H]2C1", "note": "(some centres not stated)", "viability (% of control)": "89.4% [at 9.25 µM]"}, {"smiles": "C/C=C1/[C@H](O[C@@H]2O[C@H](CO)[C@@H](O)[C@H](O)[C@H]2O)OC=C(C(=O)OC)[C@H]1CC(=O)OCCc1ccc(O)c(O)c1", "Potency": "inactive"}, {"smiles": "COC(=O)C1=CO[C@@H](O[C@@H]2O[C@H](CO)[C@@H](O)[C@H](O)[C@H]2O)C2C1C(=O)C[C@H]2C", "note": "(some centres not stated)", "Potency": "inactive"}, {"smiles": "CC(NC(=O)c1ccccc1N)C(=O)O", "note": "(configuration not stated)", "Potency": "inactive"}, {"smiles": "CCCCC(CC)COC(=O)/C=C/c1ccc(OC)cc1", "note": "(configuration not stated)", "Potency": "inactive"}, {"smiles": "CC(C)CC(=O)O[C@@H]1O[C@H](CO)[C@@H](O[C@H]2O[C@H](C)[C@@H](N[C@H]3C=C(CO)[C@@H](O[C@H]4O[C@H](CO)[C@@H](O[C@H]5O[C@H](CO)[C@@H](O[C@H]6O[C@H](CO)[C@@H](O)[C@H](O)[C@H]6O)[C@H](O)[C@H]5O)[C@H](O)[C@H]4O)[C@H](O)[C@H]3O)[C@H](O)[C@H]2O)[C@H](O)[C@H]1O", "viability (% of control)": "82.5% [at 9.25 µM]"}, {"smiles": "COc1ccc(N(C(=O)Nc2c(C)cccc2C)c2cc(Nc3ccc(N4CCN(C)CC4)cc3)ncn2)c(OC)c1", "Potency": "2310 nM (active)"}, {"smiles": "CC1=CC(=O)CC(C)(C)[C@H]1/C=C/C(CO)O[C@@H]1O[C@H](CO)[C@@H](O)[C@H](O)[C@H]1O", "note": "(some centres not stated)", "Potency": "inactive"}, {"smiles": "CC(=O)CCC1=C(C)C(O[C@@H]2O[C@H](CO)[C@@H](O)[C@H](O)[C@H]2O)C(O)CC1(C)C", "note": "(some centres not stated)", "Potency": "inactive"}, {"smiles": "CCOc1cc2ncc(C#N)c(Nc3ccc(OCc4ccccn4)c(Cl)c3)c2cc1NC(=O)/C=C/CN(C)C", "Potency": "126 nM (active) and 525 nM (active)"}, {"smiles": "[N-]=[N+]=N[C@]1(CO)O[C@@H](n2ccc(=O)[nH]c2=O)[C@@H](O)[C@@H]1O", "Potency": "inactive"}, {"smiles": "Fc1ccccc1CNCc1ccc(-c2ccnc3[nH]ccc23)cc1", "Potency": "5170 nM (active)"}, {"smiles": "C[C@@H]1CC[C@H]2C(C)(C)[C@H](O)[C@H](O)C[C@]2(C)[C@@]12Cc1c(O)cc3c(c1O2)CNC3=O", "Potency": "inactive"}, {"smiles": "CCC(CCO[C@@H]1O[C@H](CO[C@H]2OC[C@](O)(CO)[C@H]2O)[C@@H](O)[C@H](O)[C@H]1O)C(C)(C)O", "note": "(some centres not stated)", "Potency": "inactive"}, {"smiles": "CCCn1c(=O)c2[nH]c(-c3ccc(OCC(=O)O)cc3)nc2n(CCC)c1=O", "Potency": "inactive"}, {"smiles": "CSc1cc2c(s1)c1cnn(Cc3ccccc3F)c(=O)c1n2C", "Potency": "inactive"}, {"smiles": "CN[C@H]1CN(c2ccc3c(=O)c(C(=O)O)cn(-c4nccs4)c3n2)C[C@@H]1OC", "Potency": "605 nM (active)"}, {"smiles": "Cc1cc(-c2ncc(-c3cccnc3)cc2/C=C/c2ccccc2)cnc1-c1cccnc1", "Potency": "inactive"}, {"smiles": "C[C@@H]1O[C@@H](O[C@H]2[C@H](O)[C@@H](O)[C@H](OC[C@H]3O[C@@H](OC(=O)[C@]45CCC(C)(C)C[C@H]4C4=CCC6[C@@]7(C)C[C@H](O)[C@H](O[C@@H]8O[C@H](CO)[C@@H](O)[C@H](O)[C@H]8O)[C@@](C)(C(=O)O)C7CC[C@@]6(C)[C@]4(C)CC5)[C@H](O[C@@H]4O[C@H](CO)[C@@H](O)[C@H](O)[C@H]4O)[C@@H](O)[C@@H]3O)O[C@@H]2CO)[C@H](O)[C@H](O)[C@H]1O", "note": "(some centres not stated)", "viability (% of control)": "103% [at 9.25 µM]"}, {"smiles": "C=C1CCC2(OC1)OC1CC3C4CC=C5CC(O)CC(O[C@@H]6OC[C@@H](O)[C@H](O)[C@H]6O)C5(C)C4CCC3(C)C1(O)C2C", "note": "(some centres not stated)", "Potency": "inactive"}, {"smiles": "COc1cc(/C=C/C(=O)OC(C)(C)C(OC2OC(CO)C(O)C(O)C2O)C(=O)OCc2ccc(OC3OC(CO)C(O)C(O)C3O)cc2)ccc1O", "note": "(configuration not stated)", "Potency": "inactive"}, {"smiles": "Cc1cc2ncc(C(=O)NCC(C)(C)NCC(=O)N3CCC[C@H]3C#N)cn2n1", "Potency": "inactive"}, {"smiles": "COC(=O)C1=CO[C@@H](O[C@@H]2O[C@H](CO)[C@@H](O)[C@H](O)[C@H]2O)[C@@H]2C(CO)=CC[C@H]12", "Potency": "inactive"}]}]}
